# Assay results: PubChem BioAssay AID796 (Columbia University Molecular Screening Center, 2007)
# Screen size: about 94,000 compounds; about 410 (0.44%) were called active. This is one part of a sample in which actives are shown more often than they occur.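 How the source made its calls: active means inhibition above about 30% together with a positive call from visual inspection of the well image (limit read from the data); inconclusive means inhibition above a set limit but visual check negative; inactive means inhibition not above a set limit, visual check negative.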
# Test: inhibitors of IL-1B driven NFkB p65 nuclear import, primary screen, imaging, HUVEC, IL-1B stimulus, high-content imaging (AID 796);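 further: nuclear over cytoplasmic p65 intensity ratio measured by imaging; 0% = IL-1B stimulated DMSO wells and 100% = unstimulated DMSO wells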
# Conditions: HUVEC IL-1B NFkB p65 nuclear translocation imaging; at 2 µM; active compounds read high
row,Compound,inhibition
1,Cc1ccc(-n2c(=O)cc(N3CCN(Cc4ccccc4)CC3)[nH]c2=O)cc1,-36.5% (inactive)
2,CCOC(=O)C1Sc2[nH]c(=O)sc2C(c2ccc(Cl)cc2)C1C(=O)OCC (configuration not stated),-11% (inactive)
3,CCCCNc1ccc(C(=O)Nc2cccc(C)n2)cc1[N+](=O)[O-],-3.1% (inactive)
4,Cc1ccccc1NC(=O)Cc1nnc(SCC(=O)N2CCN(c3ccccc3)CC2)n1C,-36.6% (inactive)
5,Cn1c(CO)cnc1SCc1ccccc1,-4.6% (inactive)
6,CCCNC(=S)NC1CC2CCCC(C1)N2CC(C)C (configuration not stated),-10.2% (inactive)
7,Nc1nc(Br)c2ccccc2c1-c1ccc(F)cc1,-12.8% (inactive)
8,CC(=O)Nc1ccc(S(=O)(=O)N2CCN(C(=O)c3ccccc3F)CC2)cc1,-10.6% (inactive)
9,O=C(Nc1ccc(-n2ccnc2P(=O)(O)c2ccccc2)cc1)c1ccccc1Br,-9.1% (inactive)
10,CCN1CCN(C(=O)C2(NC(=O)Nc3cccc(F)c3)CCCCC2)CC1,9.4% (inactive)
11,Cc1ccc(S(=O)(=O)N(C)C2(C)CCS(=O)(=O)C2)cc1 (configuration not stated),-19.1% (inactive)
12,Cn1c(C(=O)OC(C(=O)NC2CCCCC2)c2ccccn2)cc2sccc21 (configuration not stated),-1.9% (inactive)
13,CCOc1ccc(NC(=O)C2CCCN(C(=O)Nc3ccccc3)C2)cc1 (configuration not stated),5.5% (inactive)
14,CSCCC(C(=O)NC1=NCCS1)N1C(=O)c2ccccc2C1=O (configuration not stated),-15.1% (inactive)
15,O=C(CSc1nc2ncccc2[nH]1)Nc1ccc2c(c1)OCCO2,97% (active)
16,Cn1c(CC(=O)Nc2ccccc2)nnc1SCC(=O)c1ccccc1,92% (active)
17,CCOC(=O)COc1cc(OCC(=O)OCC)c2c(=O)cc(-c3ccccc3)oc2c1,5.4% (inactive)
18,Cc1nc(C)c(C(=O)N(c2ccc(C)c(C)c2)C(C(=O)NCc2ccco2)c2ccccc2)s1 (configuration not stated),-3.5% (inactive)
19,Cc1c(C(=O)CN2CCOCC2)[nH]c2ccccc12,-7.9% (inactive)
20,O=C(Oc1ccc([N+](=O)[O-])cc1)c1ccc2ccccc2n1,1.7% (inactive)
21,Cc1cc(=O)[nH]c(SCc2cccc(F)c2)n1,-8.1% (inactive)
22,COc1ccc(F)cc1S(=O)(=O)Nc1ccc2c(c1)OCO2,-3.1% (inactive)

row,Compound,inhibition
1,Cc1cc2c(c(=O)n1C)C(C(C)C)C(C#N)=C(N)O2 (configuration not stated),3.4% (inactive)
2,Cc1cccc(NC(=O)CSc2nnc(CCCCCNC(=O)OC(C)(C)C)o2)c1C,55.4% (active)
3,O=C(Nc1nnc(CCOCCOCCc2nnc(NC(=O)c3ccco3)s2)s1)c1ccco1,2.1% (inactive)
4,Cc1cc(=O)oc2cc(OC(C)C(=O)Nc3ccc(N4CCOCC4)cc3)ccc12 (configuration not stated),22.6% (inactive)
5,O=C(COc1ccc2ccccc2c1)N1CCN(C(=O)c2cccs2)CC1,12.1% (inactive)
6,CSc1nc(N(C)NC(=O)c2cccc(C)c2)c2ccccc2n1,34.2% (active)
7,COc1ccc(C2CC(c3cccs3)=Nc3ccccc3S2)cc1OC (configuration not stated),-4% (inactive)
8,COc1ccc(C(=O)NC(=S)Nc2ccccc2N2CCN(S(C)(=O)=O)CC2)cc1OC,-15.4% (inactive)
9,CCc1ccccc1NC(=O)CSc1nnc([C@@H](NC(=O)OC(C)(C)C)C(C)CC)o1 (some centres not stated),-19.4% (inactive)
10,Cc1ccc(-c2csc(N(Cc3ccco3)C(=O)c3cccs3)n2)cc1,0.8% (inactive)
11,O=C(CNC(=O)c1cc2c(s1)CCC2)Nc1ccccc1Br,-43.6% (inactive)
12,COC(CNC(=O)Cn1ncc2ccsc2c1=O)OC,-11.2% (inactive)
13,CCc1nc(C)ccc1OCC(=O)N(CC)CC,5.7% (inactive)
14,c1ccc(-n2nc3ccccc3n2)cc1,18% (inactive)
15,O=C(CSCc1ccc([N+](=O)[O-])cc1)NCCSCc1ccccc1,8.4% (inactive)
16,COc1ccc(Cl)cc1NC(=O)CN(C)C(=O)CNC(=O)C12CC3CC(CC(C3)C1)C2,-36% (inactive)
17,O=C(COc1ccc(/C=N/NS(=O)(=O)c2ccccc2)cc1)NCCc1ccccc1,3.5% (inactive)
18,COc1ccc(C(=O)NN(C)c2nc(-c3ccccc3)cc(C)c2S(C)(=O)=O)cc1,-10.1% (inactive)
19,CCOC(=O)c1cc(NC(=O)c2ccc(Cl)cc2)c(=O)oc1-c1ccccc1,-5.2% (inactive)
20,Fc1ccc(CNc2nc3ccccc3n3nnnc23)cc1,-20.9% (inactive)
21,CC(C)C(=O)NC(=S)Nc1ccccc1F,1.1% (inactive)
22,COc1ccc(Cc2nnc(SCC(=O)c3cccc([N+](=O)[O-])c3)n2C)cc1,-8.8% (inactive)

row,Compound,inhibition
1,Cc1cc(C)c([N+](=O)[O-])cc1-c1ccc(/C=N/NC(=O)c2nonc2N)o1,-17.6% (inactive)
2,Cc1ccc(C(c2nnnn2CS(=O)(=O)c2ccc(C)cc2)N2CCC(C)CC2)cc1 (configuration not stated),-0.3% (inactive)
3,CCCCC(=O)N/N=C(\C)CC(=O)Nc1cc(Cl)ccc1OC,-3.2% (inactive)
4,O=C(CSc1nc(C2CC2)nc2ccccc12)Nc1ccc2c(c1)OCCO2,4.6% (inactive)
5,O=C(CSc1nnc(Cn2cnc3ccccc32)o1)c1ccccc1,98.8% (active)
6,CC(C)(CNCC(O)c1ccccc1)N1CCOCC1 (configuration not stated),-8.1% (inactive)
7,COc1ccc(CNCCCO)cc1OC,2.4% (inactive)
8,O=C(COc1ccc(Cl)cc1)NCCC1=CCCCC1,1.3% (inactive)
9,COC(=O)C1(O)CC(C(C)C)=NN1C(=O)c1ccc(Cl)cc1 (configuration not stated),-3.2% (inactive)
10,CN(C(=O)CSc1nc(C2CC2)nc2ccccc12)c1nc(-c2ccccc2)cs1,6.8% (inactive)
11,CCOC(=O)c1c(NC(C)=O)sc2c(O)c(Br)ccc12,-8% (inactive)
12,O=C(CSc1nnnn1C1CCCC1)Nc1ccc2c(c1)OCCO2,-42.7% (inactive)
13,C=CCn1c(COc2cccc3cccnc23)nnc1SCC(=O)OC,30.7% (active)
14,COc1ccc(/C=C(/NC(=O)c2ccc(C)cc2)c2nc3ccccc3[nH]2)cc1OC,-9.9% (inactive)
15,COc1cc(C(=S)N2CCOCC2)cc(OC)c1OC(=O)c1cc([N+](=O)[O-])cc([N+](=O)[O-])c1,2.4% (inactive)
16,COC(=O)c1ccc(CSc2ccc3nnc(-c4ccccc4)n3n2)o1,-0.1% (inactive)
17,O=C(Nc1nnc(SCc2c(Cl)cccc2Cl)s1)C1CCCO1 (configuration not stated),6.6% (inactive)
18,Cc1nc2c(-c3ccc(F)cc3)c(C)nn2c(C)c1CCC(=O)NCc1ccco1,8.1% (inactive)
19,COc1nc(-c2ccc(Cl)cc2)ccc1-c1noc(-c2cccs2)n1,-5.8% (inactive)
20,COc1ccc(OCC(=O)N2CCN(C(=O)c3cccs3)CC2)cc1,42.9% (active)
21,CN1CC(c2ccccc2)C2(COc3ccccc3C2=O)C12C(=O)Nc1ccccc12 (configuration not stated),-0.2% (inactive)
22,CC1(C)CC(=O)C=C(NCCCN2CCCC2=O)C1,99.7% (active)

row,Compound,inhibition
1,CN(C)/C=C(\C#N)C(=O)c1cccnc1Oc1cccc(F)c1,-5.1% (inactive)
2,CCC(C)NC(=O)c1ccccc1NC(=O)c1ccccc1N(C)S(C)(=O)=O (configuration not stated),-10.8% (inactive)
3,S=c1[nH]nc(-c2ccco2)n1/N=C/c1ccc(Br)s1,-1.5% (inactive)
4,N#Cc1ccc(-c2ccc(F)cc2)nc1Sc1ccccc1,0% (inactive)
5,CC(=O)Nc1ccc(N2C(=O)C3C4CC(=O)C(c5ccccc54)C3C2=O)cc1 (configuration not stated),4.6% (inactive)
6,CC1=NN(Cc2ccccc2)C(=O)/C1=C/c1ccc(N(C)C)cc1,-0.4% (inactive)
7,c1ccc(COc2ccccc2CNCc2cccnc2)cc1,-12.3% (inactive)
8,COc1ccc(S(=O)(=O)Nc2ccc3c(c2)OCO3)cc1Cl,96.2% (active)
9,CC(=O)Nc1ccc(C(=O)CSc2nnc(Cc3ccccc3)o2)cc1,-5.2% (inactive)
10,Cn1cnc([N+](=O)[O-])c1Sc1ccccc1,7% (inactive)
11,O=C(CSCc1c(F)cccc1Cl)NCC1CCCO1 (configuration not stated),-1.4% (inactive)
12,Cc1ccc(S(=O)(=O)c2c(COC(=O)c3cccc(Cl)c3)c(-c3ccccc3)nn2C)cc1,-7.8% (inactive)
13,N/C(=N\OC(=O)c1cc(-c2ccccc2)nc2ccccc12)c1ccncc1,8% (inactive)
14,CC(C)(C)NC(=O)COc1ccc(CNc2ccc3[nH]c(=O)[nH]c3c2)cc1,6.7% (inactive)
15,CONC(=O)c1cc(OCC(F)(F)F)ccc1OCC(F)(F)F,4.4% (inactive)
16,CCn1c2ccccc2c2cc(NC(=O)C/C(C)=N/NC(=O)c3ccccc3N)ccc21,-8.3% (inactive)
17,O=[N+]([O-])c1ccccc1OCCCCN1CCCCC1,1.7% (inactive)
18,c1cncc(-c2nnc3n2C2(CCCCC2)Cc2ccccc2-3)c1,-4.9% (inactive)
19,c1ccc(C(c2ccccc2)N2CCN(Cc3nnnn3C3CCCCC3)CC2)cc1,10.8% (inactive)
20,COc1cc(C(=O)NC(=S)NCc2ccco2)cc(OC)c1OC,-3.4% (inactive)
21,NS(=O)(=O)c1ccc(Nc2nc(-c3ccccc3)cs2)cc1,18.6% (inactive)
22,COc1ccc(NC(=O)/C(Cl)=C(/Cl)S(=O)Cc2ccc(C)cc2)cn1 (configuration not stated),81.8% (active)

row,Compound,inhibition
1,CC(=O)c1nn(-c2cccc(Br)c2)cc1C(=O)c1cccc2ccccc12,-11.3% (inactive)
2,Cc1cccc(NC(=O)c2cc(N3C(=O)CCC3=O)ccc2Cl)n1,32.1% (active)
3,Cc1cccc(COc2ccccc2/C=N/Nc2ccc([N+](=O)[O-])cc2)c1,-18.1% (inactive)
4,O=C(CSc1nnc(-c2c[nH]c3ccccc23)o1)c1ccccc1,11.5% (inactive)
5,O=C(NCCCCCCCCCNC(=O)C(F)(F)F)C(F)(F)F,8.3% (inactive)
6,COC(=O)Nc1sc2nc(C)cc(C)c2c1-n1cccc1,8.1% (inactive)
7,Cc1[nH]c(=O)c(C(=O)/C=C/c2ccccc2)c2c1CCCC2,-9.9% (inactive)
8,O=C(Cn1cncn1)N/N=C/c1c2ccccc2cc2ccccc12,10.3% (inactive)
9,COc1ccc(CC(=O)Nc2ccc(-c3nnc(-c4ccc(C)cc4)o3)cc2)cc1,-3.1% (inactive)
10,CC1CCCCC1NC(=O)C1CCCN1S(=O)(=O)c1cccc2nsnc12 (configuration not stated),-27% (inactive)
11,CC(C)c1ccc(N2CCN(C(=O)c3ccccc3NC(=O)/C=C(\C(=O)O)c3ccccc3)CC2)cc1,-24.1% (inactive)
12,CC(C)n1c(-c2cccs2)nc2ccccc21,-4.4% (inactive)
13,COc1ccc(OC)c(S(=O)(=O)Nc2ccccc2F)c1,-16.7% (inactive)
14,COc1ccc(/C=N\NC(=O)c2sc(N)nc2C)cc1OC,1.2% (inactive)
15,Cc1cc(NC(=O)c2cccc(N3C(=O)CCC3=O)c2)no1,-4.7% (inactive)
16,Cc1cc(C)n(C(=O)CCNC(=O)c2ccccc2Cl)n1,0.3% (inactive)
17,CCOCc1nnc(NC(=O)CSc2ccc(C)cc2)s1,3.5% (inactive)
18,C=CCn1c(COc2ccccc2)nnc1SCC(=O)NCC(=O)OCC,-6.1% (inactive)
19,Nc1ccccc1SCc1cc([N+](=O)[O-])cc2c1OCOC2,-1.6% (inactive)
